Measured values taken from the supplement of paper PMC13380429.

Legend:
[1] = system: Vero E6 infected with SARS-CoV-2; assay: morphology score (similarity to uninfected cells); higher = more like uninfected cells; conditions: 24 h
[2] = system: Vero E6 infected with SARS-CoV-2; assay: SARS-CoV-2 infection rate relative to infected DMSO; higher = more infection, active = 60 or less; conditions: 24 h

Row | Structure (SMILES) | morphology score [1] | SARS-CoV-2 infection rate [2]
1 | O=C(NOCC1CC1)c1ccc(F)c(F)c1Nc1ccc(I)cc1Cl (10 µM) | 0.0812 | 100% (inactive)
2 | COc1cc2/c(=N/c3ccc(Br)cc3F)nc[nH]c2cc1OCC1CCN(C)CC1 [vandetanib] (10 µM) | 0.0459 | 102% (inactive)
3 | Cc1cn2nc([C@@H]3CCCCN3C(=O)c3cc(Cl)ccc3NS(C)(=O)=O)cc2nc1N1CC[C@H](N)C1 [presatovir] (10 µM) | 0.215 | 89% (inactive)
4 | COc1cc(N)cn[n+]1-c1ccccc1 [amezinium] (10 µM) | 0.0864 | 100% (inactive)
5 | CC1(C)[C@@H]2C[C@@H](O)[C@@](C)(O)[C@H]1C2 [2,3-cis/exo-pinanediol] (10 µM) | 0.0892 | 95.5% (inactive)
6 | CCCCCCCCCCCCCCCC(=O)C(F)(F)F (10 µM) | 0.158 | 97% (inactive)
7 | CC(C)(C#N)c1cc(Cn2cncn2)cc(C(C)(C)C#N)c1 [anastrozole] (10 µM) | -0.0389 | 109% (inactive)
8 | O=C(Nc1cc(Cl)cc(Cl)c1O)c1c(O)c(Cl)cc(Cl)c1Cl [oxyclozanide] (10 µM) | 0.0306 | 113% (inactive)
9 | CN1[C@@H]2CC[C@H]1C[C@@H](OC(=O)[C@H](CO)c1ccccc1)C2 [hyoscyamine] (10 µM) | 0.139 | 90.5% (inactive)
10 | Nc1nc2ccc(OC(F)(F)F)cc2s1 [riluzole] (10 µM) | 0.188 | 105% (inactive)
11 | Cc1ccc(NC(=O)C(C)C)cc1C1CCN(Cc2ccc(Oc3ccc(F)c(F)c3)cc2)CC1 (0.833333 µM) | 0.375 | 90.5% (inactive)
